HCV inh: HCV inhibition. Huh7.5.1 HCVcc-Cre infection, luciferase reporter, 44 h. Potency, µM (top dose mostly 41.8 µM), for inactives: top-dose activity change, negative = inhibition, most hits filed as inhibitors. hit rate 3.4% among 340,000. AID 651820; further: on the % scale 0 is the no-effect control and ±100 the full control effect
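A cell-based infection assay in which seeded cells (1,000 per well) receive test compound after 4 h, are inoculated with HCVcc-Cre at approximately 0.5 moi, and are incubated 44 h before luminescence detection.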
Pf growth 48h: P. falciparum growth inhibition at 48 hours (one generation). hit rate 5.9% among 310,000. P. falciparum luciferase growth in erythrocytes, 48 h. AID 504832. Potency, µM (doses to about 28.7 µM), for the others: at the highest dose activity change, negative = inhibition, hits mostly inhibitors; further: on the % scale 0 is the no-effect control and ±100 the full control effect
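Read-out is firefly luciferase luminescence from an integrated reporter in P. falciparum, so falling signal marks reduced parasite growth. Infected erythrocytes were at 2% hematocrit and 0.1% parasitemia (final) in Albumax-supplemented RPMI 1640.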
NS1 inh: influenza NS1 inhibition; Potency, µM (series often up to 46.1 µM), without a hit: at the top dose activity, positive = more growth; hit rate 0.4% among 270,000; calls by dose curve; further: actives are rising curves; nearly all actives have a fitted effect of over 50% in size
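Recovery from NS1-induced slow growth read by OD600 in budding yeast switched to galactose assay medium (pH 6.0, -URA) at 1:100 dilution. Compound 23 nl per well; the matching strain lacking NS1 serves as control.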
Vaccinia mCherry: inhibitors of vaccinia virus infection (mCherry reporter signal); Vaccinia virus mCherry reporter infection, fluorescence; Potency, µM (highest dose often 36.5 µM), for inactives: at the highest dose activity change, negative = inhibition, hits mostly inhibitors; hit rate 0.63% among 310,000; AID 720579; calls by dose curve; tested in A549 cells; further: on the % scale 0 is the no-effect control and ±100 the full control effect; nearly all actives have a fitted effect of over 35% in size
Pf growth 96h: P. falciparum growth inhibition at 96 hour, primary screen for plastid delayed-death inhibitors | P. falciparum luciferase reporter growth, 96 h | Potency, µM (highest dose often 28.7 µM), for inactives: at the top dose activity change, negative = inhibition, hits mostly inhibitors | hit rate 6.9% among 320,000 | AID 504834; further: on the % scale 0 is the no-effect control and ±100 the full control effect
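96 h incubation, 37 C, 5% CO2, of luciferase-reporter P. falciparum-infected RBCs (2% hematocrit, 0.05% parasitemia final) with test compounds; endpoint luminescence.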
VACV Venus inh: inhibitors of vaccinia virus (Venus reporter); Vaccinia virus Venus reporter expression, fluorescence; Potency, µM (top dose mostly 36.5 µM), inactives show at the highest dose activity change, negative = inhibition, hits mostly inhibitors; hit rate 0.46% among 330,000; AID 720580; calls by dose curve; tested in A549 cells; further: on the % scale 0 is the no-effect control and ±100 the full control effect; nearly all actives have a fitted effect of over 30% in size
The depositor's hits bear a star; i = inactive; ? = inconclusive; / = not tested or not shown; ! = repeats disagree; [ ] = dose if it differs, or a comment. Hits are enriched below; roughly 11% of the tested compounds scored in any of these assays. Unless noted, the call rests on the fitted dose curve; in most records, active means well fitted inhibition curve with a large enough effect; inconclusive means small, poorly fitted or top-dose-only effect, or another doubt; inactive means no such curve, though single readings can be large or run the other way. Potency means the concentration at half of the fitted maximal effect.

SMILES | HCV inh | Pf growth 48h | NS1 inh | Vaccinia mCherry | Pf growth 96h | VACV Venus inh
O=c1oc2cc([N+](=O)[O-])ccc2nc1/C=C(O)/C=C/c1ccccc1 | / | -1% | 4% | / | -1% | /
COc1cccc(Nc2c3c(nc4c(-c5ccccc5)c(C)nn24)CCC3)c1 | ? | ? | 22% | -6% | 12µM* | -23%
O=C(Nc1ccccc1)C1(c2ccccc2)CC1(Cl)Cl (configuration not stated) | -14% | 3.7µM* | -30% | / | 1.7µM* | /
CCOC(=O)Cc1csc(NC(=O)Nc2ccc(OC(F)(F)F)cc2)n1 | 10µM* | 12µM* | 3% | -25% | 9.3µM* | -26%
CCOC(=O)c1oc2nc(CC(C)C)c3c(c2c1N)CCC3 | ? | ? | 4% | / | 7.4µM* | /
COc1ccc(CCC(=O)NCCS(=O)(=O)N2CCN(c3ccccc3OC)CC2)cc1 | 14µM* | -9% | -19% | / | 38% | /
O=C(NN=C1CCCC1)c1[nH]c2ccc(Cl)cc2c1-c1ccccc1 | 1% | ? | 22% | -27% | 13µM* | -25%
O=C(Nc1ccc(-c2nc3ccccc3o2)cc1)c1ccc(N2C(=O)C3C4C=CC(C4)C3C2=O)cc1 (configuration not stated) | 4µM* | / | 10% | i | 1.9µM* | -19%
CC(OC(=O)c1cccc(S(=O)(=O)N2CCCCC2)c1)C(=O)NCC1CCCCC1 (configuration not stated) | 13% | -7% | / | -9% | 49% | -1%
O=C(NN=Cc1cc(Cl)ccc1[N+](=O)[O-])c1cccc2ccccc12 | 17% | / | / | -7% | / | -8%
COc1ccccc1C(CNC(=O)c1ccc(NS(=O)(=O)c2ccc(C(C)=O)cc2)cc1)N1CCCC1 (configuration not stated) | 9% | / | / | / | / | /
CCc1ccc(-c2cn3nc(-c4ccccc4)cnc3n2)cc1 | -8% | 43% | -1% | / | 64% | /
COc1ccc(C2=CC(c3ccc(OC)c(OC)c3)NC(=S)N2)cc1 (configuration not stated) | -7% | ? | 20% | ? | ? | 2%
CCOC(=O)C1=C(c2ccccc2)NC(SCC(=O)NC2CCCCC2)=C(C#N)C1c1ccco1 (configuration not stated) | ? | 12µM* | 14% | -13% | 16% | -10%
CCC(Sc1nc2c(c(=O)n1CC)SC(C)C2)C(=O)OC (configuration not stated) | 11% | ? | -26% | -4% | 0.37µM* | -3%
CN1CCN(CC(O)COC(c2ccc(Cl)cc2)c2ccc(Cl)cc2)CC1 (configuration not stated) | 5µM* | / | 2% | / | 9.3µM* | /
CCOC(=O)CSC1=C(C#N)C(c2ccc(Cl)cc2)CC(=O)N1 (configuration not stated) | ? | / | -9% | -30% | -22% | -27%
COc1cc(=O)n2c(c1C(=O)NC(C)c1ccco1)CCN(Cc1ccc3nsnc3c1)CC2 (configuration not stated) | / | / | / | -10% | / | -4%
Clc1cc(Cl)c(OCCCCn2cncn2)c(Cl)c1 | -5% | -11% | -52% | / | 0.29µM* | /
COc1cccc(C(C(=O)NC2CCCC2)N(C(=O)c2ccco2)c2ccccc2)c1OC (configuration not stated) | -5% | 9.3µM* | 10% | -12% | -19% | -18%
CCn1cc(C(=O)NCCC(C)C)c(=O)c2cc(S(=O)(=O)N3CCCCC3)ccc21 | 14% | ? | 6% | / | ? | /
COc1cc2c(cc1OC)-c1c(OC)c(OC)cc3c1[C@H](C2)[N+](C)(C)CC3 | ? | ? | 9% | i | 0.37µM* | -4%
CCC(C)NCC(=O)Nc1ccc(-c2nc3cc(NC(=O)CNC(C)CC)ccc3o2)cc1 (configuration not stated) | 13% | ? | -3% | / | -14% | -15%
CC(=O)Nc1ccc(S(=O)(=O)N[C@@H](C)C(=O)OCC(=O)c2ccc[nH]2)cc1 | 7% | / | / | -15% | / | -13%
CN(C(=O)CNc1ccccc1Cl)C1CCS(=O)(=O)C1 (configuration not stated) | 17% | / | / | / | / | /
CCN(c1ccc(NC(=O)COC(=O)c2cccs2)cc1)C(C)C | 1% | / | 2% | -8% | -1% | -5%
Cn1cc(C(N)=O)c2ccccc21 | 16% | 39% | -1% | -13% | 71% | -14%
COc1ccc(C(=O)NC(=S)NC(C)(C)C)cc1Br | ? | ? | -10% | -17%[1.46 µM] | 5.2µM* | -7%
